Most compounds without a hit are left out; they make up all but 7.5% or so of the library.
SMN2 splice enh: increases expression of the SMN2 splice variant; HEK293 SMN2-luciferase splicing reporter, luminescence, 30-36 h; Potency, µM (top dose mostly 46.1 µM), for the others: at the highest dose activity change, positive = activation, actives largely listed as activators; 2.8% of 210,000 active; AID 1458; note: % of control where 0% means no effect; nearly all actives have a fitted effect of over 55% in size
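HEK293 cells carry an SMN2 […]–luciferase reporter in which exon 7 inclusion puts luciferase in frame. Cells were plated 10-12 h before compound addition, then incubated 30-36 h at 37C. ONE-Glo luminescence was read; sodium butyrate at 4.5 mM final served as control.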
Rab9 promoter act: activators of Rab9 promoter; Huh7 Rab9 promoter-luciferase reporter, luminescence, 24 h; Potency, µM (series often up to 9.22 µM), inactives show top-dose activation, negative = inhibition, hits mostly activators; 2.8% of 320,000 active; AID 485297; note: % of control where 0% means no effect; nearly all actives have a fitted effect of over 60% in size
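Measured in stably transfected Huh7 cells bearing a Rab9 promoter–luciferase construct: 24 h compound treatment at 37 °C, followed by luminescence detection.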
NPC1 promoter act: NPC1 promoter activation. Huh7 NPC1 promoter luciferase reporter, 24 h. Potency, µM (titrated, usually from 9.22 µM), inactives show at the top dose activation, actives largely listed as activators. 2.4% of 320,000 active. AID 485313; note: % of control where 0% means no effect; nearly all actives have a fitted effect of over 60% in size
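Quantitative HTS used a cell-based reporter: Huh7 cells stably bearing the NPC1 promoter upstream of luciferase were treated with compounds for 24 h, and promoter activation was read as luminescence.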
ELG1 genotoxic: inducers of genotoxicity in HEK293T ELG1-luciferase cells; HEK293T ELG1-luciferase reporter, luminescence, 16 h; Potency, µM (highest dose often 46 µM), inactives show top-dose activity change, positive = activation, hits mostly activators; 1.3% of 330,000 active; AID 504466; note: % of control where 0% means no effect; nearly all actives have a fitted effect of over 60% in size
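Reporter readout depends on ELG1 protein level, which increases with genetic stress. After 16 hr compound exposure at 37 °C, luciferase activity was quantified using ONE-Glo.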
FLuc counter: firefly luciferase modulation, counter-screen for miR-21 project. P08659. purified FLuc, Km substrates, luminescence inhibition. Potency, µM (top dose mostly 57.5 µM), inactives show at the highest dose activity change, negative = inhibition, hits mostly inhibitors. 6.9% of 360,000 active. AID 588342;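 note: plate controls were vehicle for no effect and reference inhibitor for full effect; nearly all actives have a fitted effect of over 55% in size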
Target sequence (P08659 whole entry, looked up): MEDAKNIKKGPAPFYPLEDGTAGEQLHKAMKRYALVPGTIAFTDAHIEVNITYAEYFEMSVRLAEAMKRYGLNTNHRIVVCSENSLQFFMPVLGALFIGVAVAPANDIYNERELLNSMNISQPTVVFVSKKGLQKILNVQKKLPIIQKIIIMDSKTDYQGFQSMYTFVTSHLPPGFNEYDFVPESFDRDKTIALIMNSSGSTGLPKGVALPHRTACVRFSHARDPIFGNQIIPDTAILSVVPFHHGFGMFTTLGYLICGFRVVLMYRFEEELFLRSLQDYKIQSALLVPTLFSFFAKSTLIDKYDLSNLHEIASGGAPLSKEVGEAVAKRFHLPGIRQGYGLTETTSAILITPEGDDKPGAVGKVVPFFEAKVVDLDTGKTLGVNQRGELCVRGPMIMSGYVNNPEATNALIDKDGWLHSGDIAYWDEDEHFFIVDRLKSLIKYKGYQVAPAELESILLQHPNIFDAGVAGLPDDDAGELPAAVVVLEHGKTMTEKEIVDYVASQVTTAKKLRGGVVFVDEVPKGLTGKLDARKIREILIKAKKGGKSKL
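Biochemical qHTS of compounds, final roughly 60 µM downward over six points, against 10 nM purified firefly luciferase using Km concentrations of substrates (10 uM D-luciferin, 10 uM ATP) in Tris acetate pH 7.5 buffer; luminescence output.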
* = called active by the depositor; u = inconclusive; x = no result shown; [ ] = dose if it differs, or a comment. Calls come from the whole dose curve; as a rule, active = well fitted curve in the direction sought with a large enough effect; inconclusive = small, poorly fitted or top-dose-only effect, or another doubt; inactive = no such curve, though single readings can be large; an effect the other way counts as inactive or inconclusive. Potency is the fitted concentration of half-maximal effect.

SMILES	SMN2 splice enh	Rab9 promoter act	NPC1 promoter act	ELG1 genotoxic	FLuc counter
Cc1cc2ccccc2cc1CN1CCCCC1	x	-1%	-6%	-3%	7%
O=S(=O)(c1ccc2ccccc2c1)N1CCN(C(=S)Nc2ccc(F)c(Cl)c2)CC1	2%[1.84 µM]	-1%	-2%	-4%	10%
CNC(=S)N/N=C/c1ccc(N(C)C)cc1	x	2.8µM*	3.5µM*	u	u
Cc1ccc(-c2nn3c(C)nnc3c3ccccc23)cc1S(=O)(=O)N(C)CCO	u	-1%	-3%	18µM*	1%
CC(=O)c1cccc(NC(=O)CCS(=O)(=O)c2ccc3c(c2)n(C)c(=O)c(=O)n3C)c1	6%	x	x	x	2%
O=C1OCCN/C1=C\C(=O)c1ccc(Cl)cc1	x	-7%	-2%	-6%	24µM*
C/C(=N/Nc1cc(-c2ccccc2)nc(-c2ccccc2)n1)c1ccc(O)cc1	x	-3%	-5%	0%	11µM*
COc1ccc(Nc2cccc3ccccc23)cc1	x	u	19%	9%	27µM*
Oc1ccc(-c2nc3cnccn3c2Nc2ccc3c(c2)OCCO3)cc1	15%	-9%	9%	16%	-1%
COc1cccc(C2=NC(C)(C)NC(c3ccccc3O)C2)c1 (stereo not given)	-4%	3%	-2%	1%	8.5µM*
CCOc1ccc(-c2cn3ccccc3n2)cc1	0.89µM*	u	u	u	0.54µM*
COc1c2occc2c(OC(C)=O)c2c(=O)cc(C)oc12	x	-2%	3%	-13%	1%
O=C(O)c1cccc2c(/C=N/Nc3ccccn3)c[nH]c12	x	2.8µM*	u	8%	8.5µM*
COc1ccc(OC)c(C(=O)COC(=O)CNC(=O)c2ccccc2)c1	3%	-4%	0%	1%	3%
Cc1nn(-c2ccccc2)c(Cl)c1/C=N/NC(N)=O	x	18%	18%	u	u
CCCCCCC(C)n1cc(C(C)=O)c(=O)[nH]c1=O (stereo not given)	5%	-4%	-3%	0%	-2%
O=[N+]([O-])c1cccc(S(=O)(=O)N2CCN(S(=O)(=O)N3CCOCC3)CC2)c1	x	3%	1%	12%	2%
CCC(C)c1ccc(NC(=S)Nc2ccc(OC)cc2)cc1 (stereo not given)	-18%	-4%	-4%	-1%	-11%
Cn1cc(/C=N/NC(=O)c2cc3cc(Br)ccc3o2)c2ccccc21	x	5%	9%	-1%	8.5µM*
CCOc1ccc(-n2c(N)c(C(=O)N3CCN(C)CC3)sc2=S)cc1	-1%	-2%	-1%	-3%	0%
O=C1C(Cl)=C(N2CCCCC2)C(=O)N1Cc1ccccc1	-25%	-3%	-6%	-1%	-2%
COc1ccc(C(C#N)Nc2ccccc2)cc1 (stereo not given)	x	-1%	-3%	8%	1%
Oc1ccc(Nc2ncnc3ccccc23)cc1	x	4%	-1%	9%	u
COc1ccc(NC(=O)c2cc3ccccc3o/c2=N\NS(=O)(=O)c2ccc(C)cc2)cc1	x	0.45µM*	1µM*	u	-28%
CCOC(=O)c1cnn(-c2cc(Oc3ccccc3)ncn2)c1N	-14%	22%	25%	6%	-12%
SMILES	SMN2 splice enh	Rab9 promoter act	NPC1 promoter act	ELG1 genotoxic	FLuc counter
O=[N+]([O-])c1ccc(S(=O)(=O)Nc2ccc(-c3ccc(N4CCCC4)nn3)cc2)cc1	x	14%	10%	8%	-21%
Cn1c(NC(=O)/C=C/c2ccc(Cl)c(Cl)c2)cc(=O)n(C)c1=O	22%	22%	28%	u	-19%
COc1ccc(COC(=O)Oc2ccc(CNC(C)=O)cc2OC)c([N+](=O)[O-])c1	x	-2%	-4%	0%	13µM*
COc1ccc(/C=C2/SC(=S)N(CC(=O)O)C2=O)cc1OCc1ccc(Cl)cc1	x	23%	-5%	17%	19µM*
CS(=O)(=O)N1CCN(C(=O)c2csc3ccccc23)CC1	2%	-2%	0%	4%	3%
O=C(N/N=C\c1ccc(F)cc1)c1csnn1	6%	22%	24%	u	24µM*
Cc1ccc(-n2c(=S)sc3c(=O)n(-c4ccc(F)cc4)c(SCC(=O)O)nc32)cc1C	x	-1%	3%	-3%	2%
CCOC(=O)N1CCN(C(=O)CSCC(=O)N=c2sc3ccccc3n2C)CC1	-25%	x	x	x	2%
COC(=O)Cc1[nH]n(-c2ccccc2)c(=O)c1C(C)=Nc1ccccc1	-14%	3.2µM*	u	10%	u
C(=N\Nc1ccccn1)/c1ccc(N2CCOCC2)cc1	13µM*	2.8µM*	3.2µM*	u	6µM*
CCOC(=O)c1ccc(N/C=C/C(=O)c2ccc(OC)cc2)cc1	-9%	1%	-1%	7%	0%
CCCCn1c(NCc2ccc(N(C)C)cc2)nc2ccccc21	-12%	9%	3%	-3%	u
CC(C)Oc1ncnc2c1[nH]c1ccccc12	x	-16%	-9%	-2%	15µM*
CC(=O)c1cccc(OCc2cc(C(=O)N(C)Cc3cnccn3)no2)c1	x	2.5µM*	u	u	u
Cc1ccc(Nc2nnc(-c3ccc4c(c3)OCO4)o2)c(C)c1	10%[9.22 µM]	u	u	u	8.5µM*
O=[N+]([O-])c1ccccc1OCc1nc(-c2cccs2)no1	13µM*	2.5µM*	2.5µM*	u	6.7µM*
O=C(O)Cc1ccc(-c2ccccc2-c2ccccc2)cc1	-22%	-4%	-2%	9%	2%
CC(=O)c1ccc(OCc2cc(C(=O)N3CC4C[C@@H]5CC3C[C@H](C4)C5)no2)cc1	x	3.2µM*	2.5µM*	u	9.5µM*
CCC(C)(O)c1[nH]c2ccc(C(=O)OC)cc2c1C (stereo not given)	x	29%	24%	19%	21µM*
O=[N+]([O-])c1ccc(NCc2ccccc2)nc1	u	24%	28%	u	21µM*
CCS(=O)(=O)c1ccc(-c2cccc(NC(=O)c3ccco3)c2)nn1	x	2%	-1%	-3%	-13%
CC(C)(C)C(=O)COC(=O)c1ccccc1O	-12%	-4%	0%	0%	-17%
Cc1ccc(/C=C/C(=O)Nc2ccc(N(C)C)cc2)o1	14µM*	u	u	u	3µM*
COc1ccc(C2N=C(N)Nc3nc4ccccc4n32)c(OC)c1OC (stereo not given)	-2%	x	x	x	4%
O=C(CSc1nc2cc(Cl)ccc2o1)N1CCOCC1	20%	1%	3%	4%	-5%
COc1ccc(CNC(=O)C(C)N2CCN(c3ccc(C(C)=O)cc3)CC2)cc1 (stereo not given)	x	1%	6%	-1%	-1%
CCOC(=O)C1=C(Cc2ccc(F)cc2)C(=O)c2ccccc2C1=O	-14%	4%	11%	-6%	u
CC(C)c1ccc(OCC(=O)NNC(=S)NC(=O)c2cccs2)c(Br)c1	x	-2%	1%	0%	0%
Cc1cc(C(=O)Nc2nccs2)c2cc(F)ccc2n1	x	1%	2%	-3%	5%
O=C(COC(=O)c1ccco1)c1ccc(Cl)cc1	x	-6%	-1%	18%	1.7µM*

Assay outcomes from PubChem BioAssay.
